Data on 39 molecules can be found in PubChem BioAssay (NCI).

Compounds without any hit were thinned out: in the full panel of roughly 83,000, 20% have a hit.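 Testing used 96-well plates and a 48-hour single-concentration exposure. Example: -40 means 40% of the starting cells died.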 The source made the active and inactive calls. The calls were made as follows: active = growth percent below 10; inactive = the rest.

The first test deals with HOP-62 NSCLC. Description: NCI-60 one-dose screen, 48 h (100 = growth as untreated, 0 = no growth, -100 = all killed). The conditions noted are these: 10 µM unless noted.
In the case of `C/C=C(\C)C(C(=O)NC1CCCCC1)N(C(=O)C1CCc2cc(F)ccc2O1)c1ccc(Cl)cc1` (stereo not drawn), the growth was 93.6% (inactive).

Turning to `N=C(N)c1ccc(-c2cc(Cl)cc(Cl)c2)cn1`, the growth was 91.6% (inactive).

For `COc1ccc(-c2cc(-c3ccccc3)nc(SCCCC(=O)NO)n2)cc1OC`, the growth is 5.03% (active).

As for `CCC(C)/C(=C\C#N)NCCCN/C(=C/C#N)C(C)CC` (stereo not drawn), the growth was 106% (inactive).

Regarding `CC1=C(C#N)C(=O)NC(C)C1` (stereo not drawn), the growth is 99.4% (inactive).

On to `COc1cccc(/C=C2\Oc3cc(OCCCN4CCCC4)ccc3C2=O)c1OC`, for which the growth is 97.7% (inactive).

As for `COc1cc(C2C3=C(COC3=O)Nc3cc4c(cc32)CCC4)cc2c1OCO2` (stereo not drawn), the growth is 35.5% (inactive).

As for `CCN(CC)c1ccc(/C=C2\Oc3ccc(O)c(I)c3C2=O)cc1`, the growth was 77.8% (inactive).

`C=C(C)[C@@H]1CC[C@]2(C(=O)O)CC[C@]3(C)[C@H](CC[C@@H]4[C@@]5(C)C[C@@H](CC#Cc6ccc(C(F)(F)F)cc6)[C@H](O)C(C)(C)[C@@H]5CC[C@]43C)[C@@H]12`: the growth was 10% (inactive).

With `COc1ccc2c(c1)[nH]c(=O)c1c3cccc(F)c3cn21`, the growth was 53.1% (inactive).

Turning to `CCOC(=O)C1=C(C)NC(C)=C(C(=O)OCC)C1(C)C`, the growth is 102% (inactive).

`COc1cccc(/C=C/C(=O)Nc2cc(OC)c3c(c2)OCO3)c1`: the growth is 99.7% (inactive).

With `COc1cccc(-c2nc3sccn3c2-c2ccnc(NCCCNS(=O)(=O)c3ccc(F)cc3)c2)c1`, the growth is 64.1% (inactive).

As for `COc1ccc(S(=O)(=O)Nc2cc(/C=C\c3cc(OC)c(OC)c(OC)c3)cc(OC)c2OC)cc1`, the growth is 52.9% (inactive).

On to `Cc1ccc(C(=O)NCCCNc2nccc(-n3ccc4cccnc43)n2)cc1`, for which the growth is 104% (inactive).

For the molecule `N/C(=N\C(N)=N\c1nc2ccccc2s1)c1ccncc1`, the growth was 60.7% (inactive).

In the case of `COC(=O)c1nc(-c2ccccc2)oc1S(=O)(=O)N1CCN(c2cccc(Cl)c2)CC1`, the growth was 83% (inactive).

`CCCCCCCCC(C)OC(=O)c1nn(C(C)=O)c2ccccc12` (stereo not drawn): the growth is 97.7% (inactive).

`Cc1ccc(N2CCN(C(C)C(N)=O)CC2)cc1` (stereo not drawn): the growth was 109% (inactive).

As for `COc1ccc(S(=O)(=O)NCCCNc2nccc(-c3c(-c4cccc([N+](=O)[O-])c4)nc4sccn34)n2)cc1`, the growth is 61% (inactive).

Take `COc1ccc(-n2c(=S)sc3c(Cl)nc(C)nc32)c(OC)c1`: the growth was 90% (inactive).

Take `N[C@@H]1CCN(C(=O)c2cc3cc(Cl)c(F)c(F)c3[nH]2)C1`: the growth was 84.4% (inactive).

Regarding `C=C[C@@H]1C[C@@H]2Cc3cc(F)ccc3N1O2`, the growth is 102% (inactive).

Take `CCCCN(CCCC)C(=O)CC`: the growth was 119% (inactive).

Consider `CC12CCC3C4(C)COC(c5ccco5)OC4CCC3(C)C1CC(C1=CCOC1=O)O2` (stereo not drawn), for which the growth was 105% (inactive).

For the molecule `CCCCN(CCCC)C(=N)c1ccnc2ccccc12`, the growth is 119% (inactive).

In the case of `C=C1C(=O)O[C@H]2[C@H]1CC/C(Cn1cc(CNC(=O)c3cc4ccccc4[nH]3)nn1)=C\CC[C@@]1(C)O[C@@H]21`, the growth is 101% (inactive).

Take `NC(=O)CCCN1C/C(=C\c2ccccc2)C(=O)c2ccccc21`: the growth is 88.8% (inactive).

For the molecule `COc1cc(/C=C/C(=O)N2CCN(C(=O)/C=C/c3cc(OC)c(OC)c(OC)c3)CC2)cc(OC)c1OC`, the growth was 102% (inactive).

For the molecule `COc1ccc(Nc2ncccc2C(=O)NCc2cn(Cc3cccc(Oc4ccccc4)c3)nn2)cc1`, the growth is 51.2% (inactive).

With `c1ccc(-c2nnc(-c3ccccn3)s2)nc1`, the growth is 80.4% (inactive).

For the molecule `C=C1CCC2C(C)(CO)C(O)CCC2(C)C1CC(NCc1ccccc1)C1=CCOC1=O` (stereo not drawn), the growth is 107% (inactive).

Regarding `CCCCCCCCCCCC(=O)NCCC[N+](C)(C)CC(=O)[O-]`, the growth was 97.3% (inactive).

`CC(C)CSc1nc(NN)c(C#N)c(-c2ccc(F)cc2)n1`: the growth is 47.3% (inactive).

`O=c1[nH]c(-c2ccccc2)nc(CN2CCCCC2)c1O`: the growth is 112% (inactive).

As to `Cc1ccc(S(=O)(=O)Nc2c(Br)cc(Br)cc2C(N)=O)cc1`, the growth was 109% (inactive).

As to `Nc1nc(-c2ccccc2)c(CCCOc2ccc(NC(=O)CBr)cc2)c(=O)[nH]1`, the growth is 134% (inactive).

For the molecule `Nc1cccc(-c2nc3sccn3c2-c2ccnc(NCCNS(=O)(=O)c3ccc(C(F)(F)F)cc3)n2)c1`, the growth was 49.6% (inactive).

In the case of `Cc1ccc(-c2nc(C#N)c(S(=O)(=O)n3nc(-c4ccccc4)cc3N)o2)cc1`, the growth was 87.6% (inactive).

For the next test, the system named is NCI-H460 lung. The description is as above. The conditions noted are these: 10 µM unless noted.
As to `C/C=C(\C)C(C(=O)NC1CCCCC1)N(C(=O)C1CCc2cc(F)ccc2O1)c1ccc(Cl)cc1` (stereo not drawn), the growth was 104% (inactive).

On to `N=C(N)c1ccc(-c2cc(Cl)cc(Cl)c2)cn1`, for which the growth is 96.9% (inactive).

`COc1ccc(-c2cc(-c3ccccc3)nc(SCCCC(=O)NO)n2)cc1OC`: the growth is 1.88% (active).

Regarding `CCC(C)/C(=C\C#N)NCCCN/C(=C/C#N)C(C)CC` (stereo not drawn), the growth was 116% (inactive).

In the case of `CC1=C(C#N)C(=O)NC(C)C1` (stereo not drawn), the growth is 107% (inactive).

As for `COc1cccc(/C=C2\Oc3cc(OCCCN4CCCC4)ccc3C2=O)c1OC`, the growth was 96.2% (inactive).

As to `COc1cc(C2C3=C(COC3=O)Nc3cc4c(cc32)CCC4)cc2c1OCO2` (stereo not drawn), the growth was 7.05% (active).

Turning to `CCN(CC)c1ccc(/C=C2\Oc3ccc(O)c(I)c3C2=O)cc1`, the growth was 25.5% (inactive).

As to `C=C(C)[C@@H]1CC[C@]2(C(=O)O)CC[C@]3(C)[C@H](CC[C@@H]4[C@@]5(C)C[C@@H](CC#Cc6ccc(C(F)(F)F)cc6)[C@H](O)C(C)(C)[C@@H]5CC[C@]43C)[C@@H]12`, the growth was 15.1% (inactive).

As for `COc1ccc2c(c1)[nH]c(=O)c1c3cccc(F)c3cn21`, the growth is 7.94% (active).

For the molecule `CCOC(=O)C1=C(C)NC(C)=C(C(=O)OCC)C1(C)C`, the growth is 111% (inactive).

Consider `COc1cccc(/C=C/C(=O)Nc2cc(OC)c3c(c2)OCO3)c1`, for which the growth was 100% (inactive).

Turning to `COc1cccc(-c2nc3sccn3c2-c2ccnc(NCCCNS(=O)(=O)c3ccc(F)cc3)c2)c1`, the growth was 34.8% (inactive).

For the molecule `COc1ccc(S(=O)(=O)Nc2cc(/C=C\c3cc(OC)c(OC)c(OC)c3)cc(OC)c2OC)cc1`, the growth is 8.41% (active).

On to `Cc1ccc(C(=O)NCCCNc2nccc(-n3ccc4cccnc43)n2)cc1`, for which the growth was 109% (inactive).

Take `N/C(=N\C(N)=N\c1nc2ccccc2s1)c1ccncc1`: the growth is 94% (inactive).

For the molecule `COC(=O)c1nc(-c2ccccc2)oc1S(=O)(=O)N1CCN(c2cccc(Cl)c2)CC1`, the growth is 82.2% (inactive).

Regarding `CCCCCCCCC(C)OC(=O)c1nn(C(C)=O)c2ccccc12` (stereo not drawn), the growth was 110% (inactive).

Take `Cc1ccc(N2CCN(C(C)C(N)=O)CC2)cc1` (stereo not drawn): the growth was 121% (inactive).

Consider `COc1ccc(S(=O)(=O)NCCCNc2nccc(-c3c(-c4cccc([N+](=O)[O-])c4)nc4sccn34)n2)cc1`, for which the growth is 44.4% (inactive).

As for `COc1ccc(-n2c(=S)sc3c(Cl)nc(C)nc32)c(OC)c1`, the growth is 3.2% (active).

In the case of `N[C@@H]1CCN(C(=O)c2cc3cc(Cl)c(F)c(F)c3[nH]2)C1`, the growth was 99.8% (inactive).

Regarding `C=C[C@@H]1C[C@@H]2Cc3cc(F)ccc3N1O2`, the growth is 112% (inactive).

Consider `CCCCN(CCCC)C(=O)CC`, for which the growth is 108% (inactive).

Take `CC12CCC3C4(C)COC(c5ccco5)OC4CCC3(C)C1CC(C1=CCOC1=O)O2` (stereo not drawn): the growth is 102% (inactive).

`CCCCN(CCCC)C(=N)c1ccnc2ccccc12`: the growth is 108% (inactive).

As to `C=C1C(=O)O[C@H]2[C@H]1CC/C(Cn1cc(CNC(=O)c3cc4ccccc4[nH]3)nn1)=C\CC[C@@]1(C)O[C@@H]21`, the growth is 101% (inactive).

In the case of `NC(=O)CCCN1C/C(=C\c2ccccc2)C(=O)c2ccccc21`, the growth is 111% (inactive).

As for `COc1cc(/C=C/C(=O)N2CCN(C(=O)/C=C/c3cc(OC)c(OC)c(OC)c3)CC2)cc(OC)c1OC`, the growth was 104% (inactive).

On to `COc1ccc(Nc2ncccc2C(=O)NCc2cn(Cc3cccc(Oc4ccccc4)c3)nn2)cc1`, for which the growth was 22.3% (inactive).

As for `c1ccc(-c2nnc(-c3ccccn3)s2)nc1`, the growth is 102% (inactive).

In the case of `C=C1CCC2C(C)(CO)C(O)CCC2(C)C1CC(NCc1ccccc1)C1=CCOC1=O` (stereo not drawn), the growth is 102% (inactive).

Regarding `CCCCCCCCCCCC(=O)NCCC[N+](C)(C)CC(=O)[O-]`, the growth is 104% (inactive).

For the molecule `CC(C)CSc1nc(NN)c(C#N)c(-c2ccc(F)cc2)n1`, the growth is 52.1% (inactive).

For `O=c1[nH]c(-c2ccccc2)nc(CN2CCCCC2)c1O`, the growth is 109% (inactive).

For the molecule `Cc1ccc(S(=O)(=O)Nc2c(Br)cc(Br)cc2C(N)=O)cc1`, the growth is 105% (inactive).

`Nc1nc(-c2ccccc2)c(CCCOc2ccc(NC(=O)CBr)cc2)c(=O)[nH]1`: the growth was 108% (inactive).

On to `Nc1cccc(-c2nc3sccn3c2-c2ccnc(NCCNS(=O)(=O)c3ccc(C(F)(F)F)cc3)n2)c1`, for which the growth is 43.5% (inactive).

Consider `Cc1ccc(-c2nc(C#N)c(S(=O)(=O)n3nc(-c4ccccc4)cc3N)o2)cc1`, for which the growth was 109% (inactive).
